Among all 86,000 compounds or so, about 140 (0.16%) were called active.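 Rule for the calls: active = activation factor of at least 2 for MT1-MMP transcription at 10 µM; inactive = the rest.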 The entries come from a sample that favours actives as a whole.
experiment: MT1-MMP promoter reporter activation – cell-based, luciferase luminescence, primary screen (AID 750); conditions: HT1080 MT1-MMP promoter luciferase reporter, overnight, at 10 µM, hits give high values

Activation factor, inactive:
O=C(NCc1ccccc1Cl)c1csc2c1CCCCC2 1.1
COc1ccc(C(=O)Cc2cnn(-c3ccccc3)c2)c(O)c1 1.3
Cc1ccc(OCC(=O)N2CCN(C(=O)c3cccnc3)CC2)cc1 1
C=C(C)CNC(=S)/N=c1\scc(C)n1CC 1.3
CCCNC(=S)N1CCC(NC(=O)C23CC4CC(CC(C4)C2)C3)CC1 1.2
CS(=O)(=O)N1CCN(c2cccc(Cl)n2)CC1 1.2
COc1cc(OC)cc(-c2cc3nc(C4CCN(C(=O)OC(C)(C)C)CC4)cc(=O)n3[nH]2)c1 1.1
COc1ccc(Br)cc1CN1CCN(C(=O)c2cccc(OC)c2OC)CC1 1.1
Cc1ccc(SCC(=O)c2cc(C)c(OC(=S)N(C)C)c(C)c2)cc1 1.9
CCCc1nnc(NC(=O)c2cccs2)s1 1.4
COc1ccc(C(CC(=O)O)NC(=O)Cc2ccccc2)cc1 (centres undefined) 1.2
Cc1cccc(-n2ncc3c(N4CCc5ccccc54)ncnc32)c1 1.5
COc1ccc(C2C(C(C)=O)=C(O)C(=O)N2c2nccs2)cc1 (centres undefined) 1
O=C1CCCc2nn(-c3ccccc3)nc21 1.5
COc1ccccc1NC(=O)C1CCCN(c2cc(C)nc3ncnn23)C1 (centres undefined) 1.1
Cc1ccc(S(=O)(=O)Nc2nc(C)cc(-n3nc(C)cc3C)n2)cc1 1
Cc1ccc(OCCCC(=O)Nc2ccc(N3CCOCC3)cc2)cc1 1.1
COC(=O)c1ccc(C(NC(=O)OCc2ccccc2)/C(C)=C/[C@@H](C)C(=O)NCc2ccc(OC)c(OC)c2)cc1 (some centres undefined) 1.4
COc1ccc(C(=O)Nc2ccc(S(=O)(=O)NC(C)C)cc2)cc1 1.1
O=C(Nc1nccs1)c1cc(S(=O)(=O)N2CCOCC2)c(Cl)cc1Cl 1
COc1ccc(S(=O)(=O)Nc2ccc3oc(C)c(C(C)=O)c3c2)cc1 1.1
Cc1cc(C)n(-c2c(F)c(F)c(COC(=O)c3ccccc3)c(F)c2F)n1 1.1
OC(C#CCN1CCOCC1)(c1ccccc1)C1CCCCC1 (centres undefined) 1.1
COC(=O)c1ccc(S(=O)(=O)N2CCC(c3nc4ccccc4o3)CC2)cc1 1.1
COc1cccc(NC(=O)CN2CCN(c3nc(-c4cccc(OC)c4)cs3)CC2)c1 1.2
O=C(Cc1ccc(-n2c(=O)[nH]c3ccccc3c2=O)cc1)N1CCN(c2cccc(Cl)c2)CC1 1
CCn1c(CC(=O)Nc2ccc(C)cc2)nnc1SCC(=O)Nc1nc(C)cs1 1.1
COc1ccc(C(=O)NN(C)c2nc(-c3ccccc3)cc(C)c2S(C)(=O)=O)cc1 1.1
COc1ccc(-c2oc(/N=C/N3CCCC3)c(C#N)c2-c2ccc(OC)cc2)cc1 1.1
CSc1nc(C)cc(SC(C(C)=O)C(=O)Nc2ccccc2)n1 (centres undefined) 1.1
O=S(=O)(c1ccc(Br)cc1)n1ccc2ccccc21 1.1
CC1=C(C(=O)OC(C)(C)C)C(c2ccc(Br)cc2)NC(=O)N1CCCC(=O)O (centres undefined) 1.1
Cc1[nH]n(-c2ccc(Cl)cc2)c(=O)c1/C=N/n1c(C)nc2ccccc2c1=O 1
Cc1cc(NC(=O)CN2CCCC(C)C2)n(-c2nc3ccccc3s2)n1 (centres undefined) 1.2
Cc1ccccc1-n1nc(C)c2cc(C(=O)NC3CC3)sc21 1.1
CCC(C)(C(=O)NC1CCCCC1)N(C)C(=O)c1ccc2c(c1)OCO2 (centres undefined) 1
c1ccc(CCn2nnnc2CN2CCN(C3CCCC3)CC2)cc1 1.1
COc1ccc(/C(O)=C2/C(=O)C(=O)N(CC3CCCO3)C2c2ccc(OC)c(OC)c2)cc1 (centres undefined) 1.3
Cc1ccc2c(c1)c1ncn(CCC3=CCCCC3)c(=O)c1n2C 1.3
Cc1cc(C)n(-c2nc(O)cc(=O)[nH]2)n1 1
Cc1nn(C(C)CC(=O)O)c(C)c1C (centres undefined) 1.2
COc1ccc(C)cc1S(=O)(=O)Nc1cccc(Cl)c1Cl 1.1
CCOC(=O)C1=C(CCc2ccccc2)NC(=O)NC1c1ccc2ccccc2c1 (centres undefined) 1.4
Cc1ccc(N(Cc2ccc(C(=O)Nc3ccccc3C(=O)NCc3ccco3)cc2)S(C)(=O)=O)cc1C 1.1
CC1CN(S(=O)(=O)c2ccccc2)C(C)CN1S(=O)(=O)c1ccccc1 (centres undefined) 1.3
O=C(O)CSCc1ccc(C(=O)O)o1 1.2
Cc1ccc(/C=N/NC(=O)C2=NNC(c3ccccc3)(c3ccccc3)C2)c(O)c1 1.1
O=C(COc1ccc(Cl)cc1)NCCSc1ccccc1 1.2
Cc1cc(NC(=O)CSc2nnc(-c3ccc(Cl)s3)o2)no1 1.1
COc1ccc(OC)c(-n2nnnc2SCC(=O)Nc2cc(C)ccc2OC)c1 1
CC/S(CC1CC1(Cl)Cl)=N\S(=O)(=O)c1ccc(C)cc1 (centres undefined) 1
Cc1ccc(S(=O)(=O)NC(=O)COc2ccccc2C)cc1 1.2
COc1ccc(CN(Cc2ccco2)S(=O)(=O)c2ccc(S(=O)(=O)N3CCCC3)cc2)cc1 1
CCOn1c(SC(C)C)nc2ccccc2c1=O 1.1
COC(=O)[C@@]1(Cc2ccccc2)C=C[C@@H](C)N1 1.2
CSc1nc2nc3c(c(=O)n2[nH]1)CCC3 1.2
CN(Cc1nc2ccccc2c(=O)[nH]1)Cc1cc(=O)oc2ccc3ccccc3c12 1
CC(C)C(NC(=O)c1ccc(Cl)cc1)C(=O)O (centres undefined) 1.1
CC1=CC(C)(C)NC(=S)N1c1ccccc1 1.1
CCCCNS(=O)(=O)c1ccc(S(=O)(=O)n2cnc3ccccc32)cc1 1.1
COc1ccc(NC(=O)Cn2c(=O)n(Cc3ccco3)c(=O)c3ccccc32)cc1 1
CC(Nc1nc(N2CCCC2)nc2ccccc12)c1ccccc1 (centres undefined) 1.1
CC(C)CNC(=O)CC(c1ccccc1)c1c(O)ccc2ccccc12 (centres undefined) 1
Cc1ccc(-c2csc(NC(=O)Cc3cccs3)n2)cc1C 1.3

Source: PubChem BioAssay AID750 (Sanford-Burnham Center for Chemical Genomics, 2007)
